From PubChem BioAssay (NCATS)
“And” between values parts separate entries of the source, which are not always exact repeats. Equal values may be shown once. Inconclusive results are not listed. The source made the active and inactive calls. Unless noted, the call rests on the fitted dose curve; in most records, active means well fitted curve in the direction sought with a large enough effect; inconclusive means small, poorly fitted or top-dose-only effect, or another doubt; inactive means no such curve, though single readings can be large; an effect the other way counts as inactive or inconclusive.

Experiments:
[1] = target: Phosphoglycerate kinase, glycosomal (Trypanosoma brucei brucei) (UniProt P07378); test: qHTS Validation Assay to Find Inhibitors of Phosphoglycerate Kinase (AID 504547);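 further: control wells lack PGK and mark full inhibition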
In short: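 Substrate/PGK mix plus compound; reaction started with GAPDH (100nM final) to form 1,3-BPG; 60 min RT; Kinase-Glo Plus 10 min; luminescence. TEA 100mM pH 7.6, MgCl2 5mM, Tween-20 0.01%.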

[2] = target: phosphoglycerate mutase (Leishmania major) (UniProt Q4Q090); test: qHTS Validation Assay to Find Inhibitors of Phosphoglycerate Mutase (AID 504548); further: series mostly up to about 58 µM; on the % scale 0 is the no-effect control and ±100 the full control effect
In short: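 Lm PGAM 1.25nM final; 100 mM TEA pH 7.6, 5 mM MgCl2, 0.01% Tween-20; 45 min RT; Kinase-GloPlus, 10 min; end-point luminescence. Enzyme-free wells as negative controls.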

[3] = target: Ubiquitin carboxyl-terminal hydrolase 1 (Homo sapiens) (UniProt O94782); test: Inhibitors of USP1/UAF1: Pilot qHTS (AID 504865); further: nearly all actives have a fitted effect of over 35% in size; further: potency means the concentration at half of the fitted maximal effect
In short: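 Kinetic fluorescence assay: 1nM USP1/UAF1, 15 min compound preincubation, then 150nM Ub-Rho; 480/540 nm.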

[4] = qHTS for Inhibitors of ATXN expression: Validation of Cytotoxic Assay (AID 588349); further: on the % scale 0 is the no-effect control and ±100 the full control effect
In short: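 HEK293 cells treated with titrated compound for 72 hr at 37 degrees C; viability read as intracellular ATP by CellTiter Glo luminescence.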

[5] = qHTS for Inhibitors of ATXN expression: Validation (AID 588378); further: series mostly up to about 57 µM; on the % scale 0 is the no-effect control and ±100 the full control effect; nearly all actives have a fitted effect of over 75% in size
In short: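 Validation of ATXN2 expression inhibitors uses a cell-based luciferase fusion reporter in HEK293 cells, with 24 h compound exposure and paired viability (fluorescence) and reporter (luminescence) end-point reads.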

[6] = target: DNA dC->dU-editing enzyme APOBEC-3G (Homo sapiens) (UniProt Q9HC16); test: qHTS for inhibitors of Vif-A3G interactions: Validation (AID 588379); further: 0% is about no effect
In short: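 HeLa cells stably expressing Vif and A3G-eYFP, 700 cells/well, incubated overnight at 37 deg C, then exposed to compound overnight at 37 deg C. Inhibition of Vif-mediated degradation read as increased yellow fluorescence (Ex 488/Em 500-530) by laser-scanning cytometry.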

[7] = target: Estrogen receptor (Homo sapiens) (UniProt P03372); test: qHTS assay for small molecule antagonists of estrogen receptor alpha signaling (AID 588513; active means well fitted curve in the direction sought with a large enough effect in the signal ratio, with a control signal flat, not every such curve was filed as active; the % refers to the signal ratio; further: potency means the concentration at half of the fitted maximal effect)
In short: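 Cells were plated at 5000/well and incubated 4 h at 37 C. Compounds were added as 1:2 dilution series, duplicates. 17-beta-estradiol (0.5nM final) was added for 18 h before CCF4 detection.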

[8] = target: Estrogen receptor (Homo sapiens) (UniProt P03372); test: qHTS assay for small molecule agonists of estrogen receptor alpha signaling (AID 588514; calls by dose curve;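 further: 0% = vehicle only and 100% = reference agonist; nearly all actives have a fitted effect of over 70% in size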)
In short: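 ER-alpha-UAS-bla GripTite HEK293 cells, 5000/well in 2% charcoal/dextran-stripped FBS medium, treated with compound titrations 18 h at 37 C. CCF4 beta-lactamase read by fluorescence after 2 h RT; normalised to 20 nM 17-beta-estradiol (100%) and DMSO (0%), Hill fit for EC50 and efficacy.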

[9] = target: Androgen receptor (Homo sapiens) (UniProt P10275); test: qHTS assay for small molecule agonists of androgen receptor signaling (AID 588515; active means well fitted curve in the direction sought with a large enough effect in the signal ratio, with a control signal flat; the % refers to the signal ratio; further: potency means the concentration at half of the fitted maximal effect; on activation: on the % scale 0 is the no-effect control and ±100 the full control effect); settings: AR-UAS-bla HEK293, beta-lactamase ratio, agonist 16 h; activation: hits give high values
In short: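 EC50 and efficacy came from Hill fits of titrations (up to 92 uM) normalized to 30 nM R1881 as 100% and DMSO as 0%. Compound exposure was 16 h at 37 C on AR-UAS-bla HEK293 cells, with a 405/460/530 nm CCF4 fluorescence read.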

[10] = target: Androgen receptor (Homo sapiens) (UniProt P10275); test: qHTS assay for small molecule antagonists of androgen receptor signaling (AID 588516; active means well fitted curve in the direction sought with a large enough effect in the signal ratio, with a control signal flat, not every such curve was filed as active; the % refers to the signal ratio; further: on the % scale 0 is the no-effect control and ±100 the full control effect)
In short: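 Antagonist-mode qHTS: inhibition of R1881 (10 nM)-driven beta-lactamase expression in GripTite HEK 293 cells is measured after 16 h; values are Hill-derived IC50s normalized between R1881 and DMSO wells.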

Sequence of Androgen receptor (Homo sapiens) (P10275 whole entry, looked up): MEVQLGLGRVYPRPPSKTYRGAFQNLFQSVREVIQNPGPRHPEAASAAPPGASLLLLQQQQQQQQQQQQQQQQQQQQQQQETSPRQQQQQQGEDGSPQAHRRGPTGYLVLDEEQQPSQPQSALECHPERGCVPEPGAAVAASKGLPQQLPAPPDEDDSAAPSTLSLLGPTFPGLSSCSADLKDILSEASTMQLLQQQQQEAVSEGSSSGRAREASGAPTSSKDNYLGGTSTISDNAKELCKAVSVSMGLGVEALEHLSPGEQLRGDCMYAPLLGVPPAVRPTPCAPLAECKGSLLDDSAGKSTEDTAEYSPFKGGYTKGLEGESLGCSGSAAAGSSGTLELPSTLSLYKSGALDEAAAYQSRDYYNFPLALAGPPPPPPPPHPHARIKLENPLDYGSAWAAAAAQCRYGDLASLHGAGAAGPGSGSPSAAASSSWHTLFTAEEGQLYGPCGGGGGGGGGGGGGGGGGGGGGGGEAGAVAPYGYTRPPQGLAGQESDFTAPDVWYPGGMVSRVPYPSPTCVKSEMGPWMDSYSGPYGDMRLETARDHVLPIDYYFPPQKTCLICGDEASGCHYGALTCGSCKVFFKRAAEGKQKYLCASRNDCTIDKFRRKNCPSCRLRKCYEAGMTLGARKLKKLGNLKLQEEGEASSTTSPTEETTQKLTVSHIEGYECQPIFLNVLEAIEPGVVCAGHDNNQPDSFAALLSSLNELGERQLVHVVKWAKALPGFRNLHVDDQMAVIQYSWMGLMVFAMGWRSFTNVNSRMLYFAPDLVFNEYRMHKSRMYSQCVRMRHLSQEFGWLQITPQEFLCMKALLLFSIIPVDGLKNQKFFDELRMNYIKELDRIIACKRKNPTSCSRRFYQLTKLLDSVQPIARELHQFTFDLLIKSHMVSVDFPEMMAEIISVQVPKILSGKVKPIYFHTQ
Sequence of phosphoglycerate mutase (Leishmania major) (Q4Q090 1-553): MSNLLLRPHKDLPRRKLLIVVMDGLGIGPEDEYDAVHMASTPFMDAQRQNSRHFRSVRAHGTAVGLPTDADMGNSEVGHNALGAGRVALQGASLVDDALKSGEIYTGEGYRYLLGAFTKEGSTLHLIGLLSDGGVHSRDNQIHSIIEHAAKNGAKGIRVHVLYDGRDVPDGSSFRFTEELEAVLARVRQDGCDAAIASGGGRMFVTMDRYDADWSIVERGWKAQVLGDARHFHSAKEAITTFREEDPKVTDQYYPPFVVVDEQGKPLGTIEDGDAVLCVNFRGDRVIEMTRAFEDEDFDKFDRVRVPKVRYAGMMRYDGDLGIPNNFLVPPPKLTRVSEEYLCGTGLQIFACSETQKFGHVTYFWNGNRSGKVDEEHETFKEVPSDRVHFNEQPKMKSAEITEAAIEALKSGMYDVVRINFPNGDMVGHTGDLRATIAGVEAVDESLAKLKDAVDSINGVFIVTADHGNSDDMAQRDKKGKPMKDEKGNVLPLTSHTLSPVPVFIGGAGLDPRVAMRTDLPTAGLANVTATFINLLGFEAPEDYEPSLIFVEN
Sequence of Estrogen receptor (Homo sapiens) (P03372 whole entry, looked up): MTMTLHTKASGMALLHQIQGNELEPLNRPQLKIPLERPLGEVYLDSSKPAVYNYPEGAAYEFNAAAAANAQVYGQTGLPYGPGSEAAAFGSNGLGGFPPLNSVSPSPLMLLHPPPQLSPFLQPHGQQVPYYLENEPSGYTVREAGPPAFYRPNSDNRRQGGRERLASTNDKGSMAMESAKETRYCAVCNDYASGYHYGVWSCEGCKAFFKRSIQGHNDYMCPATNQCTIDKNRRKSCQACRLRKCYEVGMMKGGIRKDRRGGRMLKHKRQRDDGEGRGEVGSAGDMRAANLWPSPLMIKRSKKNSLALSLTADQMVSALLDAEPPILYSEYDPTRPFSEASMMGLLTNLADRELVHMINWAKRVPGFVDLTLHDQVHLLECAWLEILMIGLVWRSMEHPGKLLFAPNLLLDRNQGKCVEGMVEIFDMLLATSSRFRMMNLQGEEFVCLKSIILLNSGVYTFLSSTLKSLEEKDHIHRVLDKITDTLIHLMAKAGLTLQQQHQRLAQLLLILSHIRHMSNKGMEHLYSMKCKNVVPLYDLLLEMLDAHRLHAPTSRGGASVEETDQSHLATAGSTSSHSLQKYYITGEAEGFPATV
Sequence of Phosphoglycerate kinase, glycosomal (Trypanosoma brucei brucei) (P07378 whole entry, looked up): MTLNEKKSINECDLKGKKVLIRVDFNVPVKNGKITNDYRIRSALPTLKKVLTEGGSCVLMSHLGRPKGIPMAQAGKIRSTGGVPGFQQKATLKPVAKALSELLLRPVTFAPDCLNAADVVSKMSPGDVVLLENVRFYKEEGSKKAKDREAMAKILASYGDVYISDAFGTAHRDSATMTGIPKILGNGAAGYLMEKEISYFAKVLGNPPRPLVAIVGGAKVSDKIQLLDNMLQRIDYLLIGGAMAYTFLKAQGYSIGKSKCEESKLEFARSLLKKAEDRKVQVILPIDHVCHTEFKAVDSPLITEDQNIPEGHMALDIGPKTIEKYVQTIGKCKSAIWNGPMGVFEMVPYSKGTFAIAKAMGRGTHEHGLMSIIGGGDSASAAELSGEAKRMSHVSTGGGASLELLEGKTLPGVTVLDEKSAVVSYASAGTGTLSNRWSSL
Sequence of DNA dC->dU-editing enzyme APOBEC-3G (Homo sapiens) (Q9HC16 whole entry, looked up): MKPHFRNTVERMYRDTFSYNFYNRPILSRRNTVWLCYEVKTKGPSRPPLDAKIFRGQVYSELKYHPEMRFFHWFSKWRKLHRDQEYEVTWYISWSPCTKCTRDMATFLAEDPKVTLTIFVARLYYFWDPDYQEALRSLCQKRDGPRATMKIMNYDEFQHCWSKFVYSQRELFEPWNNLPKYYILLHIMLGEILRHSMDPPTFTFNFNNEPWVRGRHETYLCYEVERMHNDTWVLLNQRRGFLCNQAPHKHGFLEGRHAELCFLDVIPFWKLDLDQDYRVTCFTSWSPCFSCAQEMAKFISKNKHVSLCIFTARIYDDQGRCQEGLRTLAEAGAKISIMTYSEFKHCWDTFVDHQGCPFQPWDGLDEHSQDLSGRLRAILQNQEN
Sequence of Ubiquitin carboxyl-terminal hydrolase 1 (Homo sapiens) (O94782 whole entry, looked up): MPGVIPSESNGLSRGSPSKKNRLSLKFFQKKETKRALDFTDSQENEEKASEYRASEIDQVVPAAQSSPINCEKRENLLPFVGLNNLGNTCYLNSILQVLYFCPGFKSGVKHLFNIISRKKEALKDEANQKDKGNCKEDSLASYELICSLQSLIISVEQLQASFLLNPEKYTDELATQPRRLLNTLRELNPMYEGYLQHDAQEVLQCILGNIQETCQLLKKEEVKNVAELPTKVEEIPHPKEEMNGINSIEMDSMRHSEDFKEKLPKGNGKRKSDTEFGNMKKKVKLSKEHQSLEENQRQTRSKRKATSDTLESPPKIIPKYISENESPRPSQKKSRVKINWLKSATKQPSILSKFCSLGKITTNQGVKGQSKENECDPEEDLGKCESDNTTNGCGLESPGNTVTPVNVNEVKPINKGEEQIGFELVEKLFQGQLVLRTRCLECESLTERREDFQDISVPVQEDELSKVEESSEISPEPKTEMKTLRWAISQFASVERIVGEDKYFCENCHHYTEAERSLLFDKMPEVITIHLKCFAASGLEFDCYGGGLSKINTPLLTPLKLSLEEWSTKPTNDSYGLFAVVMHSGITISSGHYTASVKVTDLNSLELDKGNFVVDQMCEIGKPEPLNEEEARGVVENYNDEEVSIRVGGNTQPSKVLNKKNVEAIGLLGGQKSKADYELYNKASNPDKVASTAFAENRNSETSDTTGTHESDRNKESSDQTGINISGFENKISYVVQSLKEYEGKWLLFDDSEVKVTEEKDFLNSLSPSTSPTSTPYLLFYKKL

C1COC(NC(C2CC2)C2CC2)=N1
inactive: outcome [1] | outcome [2] | Potency [3] | Potency [4] | outcome [5] | outcome [6]

Nc1nc2c(ncn2COCCO)c(=O)[nH]1
inactive: outcome [1] | outcome [2] | Potency [3] | Potency [4] | outcome [5]

O=c1[nH]cnc2[nH]ncc12
inactive: outcome [1] | outcome [2] | Potency [3] | Potency [4] | outcome [5] | Potency [7] | outcome [8]

CC(c1cc2ccccc2s1)N(O)C(N)=O (centres undefined)
inactive: Potency [3]

NS(=O)(=O)c1cc2c(cc1Cl)NC=NS2(=O)=O
inactive: outcome [1] | outcome [2] | Potency [3] | Potency [4] | outcome [5] | Potency [7] | outcome [8]

NC[C@H](O)c1ccc(O)c(O)c1
inactive: outcome [2] | Potency [3] | Potency [4] | outcome [5]

NC(N)=NC(=O)c1nc(Cl)c(N)nc1N
inactive: outcome [1] | outcome [2] | Potency [3] | Potency [4] | outcome [5] | outcome [6] | outcome [8]

CCc1ccc(CCOc2ccc(CC3SC(=O)NC3=O)cc2)nc1 (centres undefined)
inactive: Potency [3]

C[C@]12CCC(=O)C=C1CC[C@@H]1[C@@H]2[C@@H](O)C[C@@]2(C)[C@H]1CC[C@]2(O)C(=O)CO
active: Potency [9] 0.0141 µM
inactive: outcome [1] | outcome [2] | Potency [3] | Potency [4] | outcome [5]

C#Cc1cccc(Nc2ncnc3cc(OCCOC)c(OCCOC)cc23)c1
inactive: Potency [3]

NC(=O)c1cnccn1
inactive: outcome [1] | outcome [2] | Potency [3] | Potency [4] | outcome [5] | Potency [7] | outcome [8]

COc1ccc2nc(S(=O)Cc3ncc(C)c(OC)c3C)[nH]c2c1 (centres undefined)
inactive: Potency [3]

Cn1cnc([N+](=O)[O-])c1Sc1ncnc2nc[nH]c12
inactive: outcome [1] | outcome [2] | Potency [3] | Potency [4] | outcome [5] | Potency [7] | outcome [8]

O=NN(CCCl)C(=O)NCCCl
inactive: outcome [1] | outcome [2] | Potency [3] | Potency [4] | outcome [5] | outcome [8] | activation [9] 15.8% | outcome [10]

CCCc1nc2c(C)cc(-c3nc4ccccc4n3C)cc2n1Cc1ccc(-c2ccccc2C(=O)O)cc1
active: Potency [3] 50.1 µM

Cc1cccc(-c2[nH]c(C(C)(C)C)nc2-c2ccc3nccnc3c2)n1
inactive: outcome [1] | outcome [2] | Potency [4]

CCOC(=O)C1=C[C@]2(CC)CCCN3CCc4c(n1c1ccccc41)[C@@H]32
inactive: outcome [1] | outcome [2] | Potency [4] | outcome [5]

CC(C)(Sc1ccc(CCN(CCCCC2CCCCC2)C(=O)NC2CCCCC2)cc1)C(=O)O
inactive: outcome [1] | outcome [2] | Potency [4] | outcome [5] | outcome [6] | activation [9] -10.8% | outcome [10]
active: Potency [3] 44.7 µM | Potency [7] 15.8 µM [inhibitor]

CCOC(=O)N1CCC(=C2c3ccc(Cl)cc3CCc3cccnc32)CC1
inactive: outcome [1] | outcome [2] | Potency [4] | outcome [5] | outcome [6]

CC(=O)Oc1ccccc1C(=O)O
inactive: outcome [1] | outcome [2] | Potency [3] | Potency [4] | outcome [5] | Potency [7] | outcome [8] | activation [9] -3.22% and 7.95% | outcome [10]

CCN(c1ccccc1)c1cc(NC)[n+](C)c(C)n1
inactive: outcome [6]

Cc1cc2c(C(C)C)c(O)c(O)c(C=O)c2c(O)c1-c1c(C)cc2c(C(C)C)c(O)c(O)c(C=O)c2c1O
inactive: outcome [6]

CCCC(CCC)C(=O)O
inactive: outcome [1] | outcome [2] | Potency [3] | Potency [4] | outcome [5] | Potency [7] | outcome [8]

NCCc1ccc(O)c(O)c1
inactive: outcome [1] | Potency [3]

OC(CN1CCC(Cc2ccc(F)cc2)CC1)c1ccc(Cl)cc1 (centres undefined)
inactive: outcome [1] | Potency [3] | Potency [4] | outcome [5]

CC(C)C[C@H](NC(=O)[C@@H](O)[C@H](N)Cc1ccccc1)C(=O)O
inactive: outcome [1] | outcome [2] | Potency [3] | outcome [5] | outcome [6]

O=C(O)COCCN1CCN(C(c2ccccc2)c2ccc(Cl)cc2)CC1 (centres undefined)
inactive: outcome [1] | outcome [2] | Potency [4] | outcome [5]

Cc1ccccc1C(OCCN(C)C)c1ccccc1 (centres undefined)
inactive: outcome [1] | outcome [2] | Potency [3] | Potency [4] | outcome [5] | Potency [7]

CCOC(=O)C1=C[C@@]2(CC)CCCN3CCc4c(n1c1ccccc41)[C@H]32
inactive: Potency [3] | outcome [6]

Nc1ncnc2nc(-c3ccc(N4CCOCC4)nc3)cc(-c3cccc(Br)c3)c12
inactive: outcome [1] | outcome [2] | Potency [4] | outcome [5]

NC(=O)c1ccc(-c2nc(-c3ccc4c(c3)OCO4)c(-c3ccccn3)[nH]2)cc1
inactive: outcome [6]

Cc1ccc2c(c1)C(=O)[C@@]1(O)CCN(c3ccccc3)C1=N2
inactive: Potency [3] | outcome [6]

CCCc1nn(C)c2c(=O)[nH]c(-c3cc(S(=O)(=O)N4CCN(C)CC4)ccc3OCC)nc12
inactive: Potency [3]
